HPGD inh = inhibitors of human 15-hydroxyprostaglandin dehydrogenase (HPGD). P15428. purified HPGD, NADH fluorescence kinetic, PGE2 substrate. Potency, µM, inactives show top-dose activity change, negative = inhibition, usual class: inhibitors. 4.3% of 150,000 active; further: potency means the concentration at half of the fitted maximal effect
Target sequence (P15428 whole entry, looked up): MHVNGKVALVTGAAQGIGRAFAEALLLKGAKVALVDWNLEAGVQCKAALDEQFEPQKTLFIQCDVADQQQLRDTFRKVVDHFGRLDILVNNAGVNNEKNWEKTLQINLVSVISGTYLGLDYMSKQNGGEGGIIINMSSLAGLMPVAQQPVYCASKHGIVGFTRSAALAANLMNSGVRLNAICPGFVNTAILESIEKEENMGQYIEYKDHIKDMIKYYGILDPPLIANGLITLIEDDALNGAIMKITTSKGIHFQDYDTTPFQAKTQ
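20 nM HPGD preincubated 15 min at room temperature with compound in 50 mM Tris-HCl pH 8, 0.01% Tween 20. Started with 1 mM NAD+ and 30 uM prostaglandin E2; NADH fluorescence (360/450 nm) read 5 times over 30-s intervals, last minus first.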
IMPase inh = membrane-permeable compound that blocks inositol monophosphatase | inhibition (IP1 accumulation), % at 46.1 µM | CHO-M1 cells, IP1 accumulation, HTRF TR-FRET ratio | 120,000 tested, under 10 active | AID 901 | P97697; active means well fitted curve in the direction sought with a large enough effect in the signal ratio, not every such curve was filed as active; inconclusive means small, poorly fitted or top-dose-only effect, or a change in a side signal; inactive means no such curve, though single readings can be large or run the other way; the % refers to the signal ratio;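 further: cells stimulated with carbachol in lithium chloride buffer; plate controls were DMSO basal wells for no effect and reference inhibitor wells for full effect; higher means more IMPase inhibition seen as more IP1 and lower FRET ratio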
Target sequence (P97697 whole entry, looked up): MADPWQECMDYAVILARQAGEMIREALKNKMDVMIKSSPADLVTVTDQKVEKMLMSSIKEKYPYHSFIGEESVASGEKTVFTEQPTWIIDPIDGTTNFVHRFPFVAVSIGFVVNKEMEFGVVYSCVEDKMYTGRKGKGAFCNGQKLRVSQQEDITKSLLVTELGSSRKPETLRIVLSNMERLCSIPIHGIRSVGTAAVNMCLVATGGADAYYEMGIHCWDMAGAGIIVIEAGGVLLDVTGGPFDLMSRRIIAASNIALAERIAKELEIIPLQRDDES
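Elevated IP1 in lysates lowers TR-FRET signal (665/620 ratio and 620 channel reported). Cells were CHO-M1, given carbachol (50 uM as added) plus 50mM LiCl, pH 7.4, 30 min, 37C; compounds titrated up to 46 uM; AC50 by Hill equation.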
ALDH1A1 inh = ALDH1A1 (human) enzyme inhibition | P00352 | Purified ALDH1A1, NADH fluorescence, propionaldehyde substrate | Potency, µM (titrated, usually from 75.3 µM), for inactives: top-dose activity, negative = inhibition, most hits filed as inhibitors | AID 1030 | 7.3% of 220,000 active;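 further: potency means the concentration at half of the fitted maximal effect; plate controls were no enzyme wells and a reference inhibitor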
IMPase Li inh = membrane-permeable IMPase blocker, potentiated with lithium | CHO-M1 cells, IP1 TR-FRET (IP-One), carbachol + lithium | Potency, µM (titrated, usually from 59.4 µM), for inactives: top-dose activity, negative = IMPase inhibition, usual class: inhibitors | 0.35% of 210,000 active | AID 1457; active means well fitted inhibition curve with a large enough effect; inconclusive means small, poorly fitted or top-dose-only effect; inactive means no such curve, though single readings can be large or run the other way;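 further: IP1 builds up when IMPase is blocked and the TR-FRET signal falls; potency means the concentration at half of the fitted maximal effect; plate controls were basal vehicle for no effect and high inhibitor control for full effect; nearly all actives have a fitted effect of over 50% in size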
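CHO cells stably expressing M1 receptor (2000/well, cultured 16–30 h) treated 30 min at 37C with compound plus low lithium. Cytosolic IP1 by TR-FRET (665/620 ratio and 620 channel) after 10 min lysis; AC50 by Hill fit.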
PNC inhibitor = blocks assembly of the perinucleolar compartment; 3.1% of 140,000 active; PC3M PTB-GFP, PNC prevalence imaging, 16 h; hits give low values; activity change (PNC), negative = inhibition, % at 10 µM;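 active means readout at or below -70, meaning at least 70% loss of cells showing the perinucleolar compartment, a nuclear body marking cancer cells; inconclusive means readout between -30 and a set limit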;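 further: plate controls were DMSO wells for no effect and camptothecin positive control wells for full effect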
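Compounds are pinned in duplicate onto adhered PC3M cells stably expressing GFP-tagged PTB and incubated 16 h at 37 C. Cells are then fixed, nuclei stained with Hoechst, and PNC-positive cells counted.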
The depositor's hits bear a star; u = inconclusive; x = not tested or not shown; [ ] = remark or other dose. Most compounds without a hit are left out; they make up all but 11% or so of the library. Unless noted, the call rests on the fitted dose curve; in most records, active means well fitted inhibition curve with a large enough effect (not every such curve was filed as active); inconclusive means small, poorly fitted or top-dose-only effect, or another doubt; inactive means no such curve, though single readings can be large or run the other way. Unless noted, on the % scale 0 is the no-effect control and ±100 the full control effect.

SMILES	HPGD inh	IMPase inh	ALDH1A1 inh	IMPase Li inh	PNC inhibitor
CCOC(=O)C1=C(C)N(Cc2ccccc2)C(=O)NC1c1ccc(OC)cc1 (stereo not given)	-13.9%	-3.9	u	9.6%[38.3 µM]	24.1
COC(=O)c1cccc(S(=O)(=O)N2CCC(NC(=O)Nc3cccc(F)c3)CC2)c1	x	13.6	7.4%	x	-98.2*
Oc1ccc(Cl)cc1-c1cc(-c2ccccc2)n[nH]1	15.8µM*	u	3.6%	36.9%[38.3 µM]	-12.0
COC(=O)c1cccc(C#CC(NP(=O)(c2ccccc2)c2ccccc2)c2ccccc2)c1 (stereo not given)	-11.7%	x	12.6µM*	20.5%	x
COc1ccccc1CN(Cc1cc2cc(C)ccc2[nH]c1=O)Cc1nnnn1Cc1ccco1	u	0.2	u	14.2%[38.3 µM]	-2.3
NC(=O)C1CCCN(C(=S)NCc2ccc3c(c2)OCO3)C1 (stereo not given)	x	x	25.1µM*	10.0%	x
O=C(O)c1ccc(C(=O)Nc2cccc(NC(=O)C3CCCO3)c2)cc1 (stereo not given)	22.4µM*	-0.8	9.0%	-17.2%[38.3 µM]	19.3
Cc1csc(NC(=O)c2nc(-c3ccccc3)n(-c3ccccc3)n2)n1	-7.5%	4.2	14.1µM*	7.6%[38.3 µM]	28.2
O=C(c1ccco1)N(CCC(c1ccccc1)c1ccco1)Cc1ccc(F)cc1 (stereo not given)	-9.4%	12.2	14.1µM*	19.9%[38.3 µM]	-14.4
O=C(c1cnccn1)N1CCC2(CCCN(Cc3nccs3)C2)CC1	-0.8%	x	16.5%	8.5%	x
Cc1cc(C)cc(NC(=S)NCc2cccs2)c1	14.1µM*	x	-2.8%	4.6%	6.3
C[N+]1([C@H](CO)Cc2c[nH]c3ccccc23)Cc2ccccc2C1	-9.3%	x	1.5%[13.5 µM]	5.3%	x
O=C(O)CCc1ccc(-c2cccs2)o1	22.4µM*	4.7	1µM*	22.3%[38.3 µM]	-13.5
Cc1cnc(CNc2cc(-c3ccoc3)ncn2)cn1	-19.1%	x	u	13.4%	x
O=C(c1csc2ccccc12)N1CCN(c2ccccn2)CC1	-14.4%	8.2	u	4.4%[38.3 µM]	u
CCNc1ncc2nc(-c3cccs3)c(=O)n(Cc3ccc(F)cc3)c2n1	x	x	u	3.5%	x
COc1ccc(NC(=O)/C(=C\c2ccc3c(c2)OCO3)NC(C)=O)cc1	-16.8%	-5.5	-4.3%	-0.2%	16.2
Cc1cc(=O)oc2cc(O)c(O)cc12	u	x	u	-8.5%	x
COC(=O)C(C)N1C(=O)S/C(=C\c2cc(C)n(-c3ccccn3)c2C)C1=O (stereo not given)	-25.8%	12.4	22.4µM*	50.3%[38.3 µM]	7.0
Cc1ccc(-c2noc(CSc3nnnn3C3CCCCC3)n2)cc1	-13.0%	4.6	14.1µM*	29.6%[38.3 µM]	-16.6
CCCCn1nnnc1SCC(=O)c1ccccc1F	x	x	-6.2%	23.7%	x
Cc1cnc(CNc2nc(-c3ccc(C(=O)N(C)C)cc3)nc3ccccc23)cn1	14.1µM*	x	4.8%	0.1%	x
COc1ccc(C2C(C(=O)N3CCN(c4ccccc4)CC3)c3ccccc3C(=O)N2C)cc1 (stereo not given)	-18.4%	-0.5	2.24µM*	9.6%	-100.0*
C/C(=N\NC(=O)c1ccc(NS(=O)(=O)c2cccs2)cc1)c1ccc(Cl)cc1	-9.3%	x	-6.4%	4.5%	-89.3*
CCC(C)Nc1c2c(nc3c(-c4ccccc4)c(C)nn13)CCC2 (stereo not given)	-21.3%	8.0	u	16.6%[38.3 µM]	14.3
SMILES	HPGD inh	IMPase inh	ALDH1A1 inh	IMPase Li inh	PNC inhibitor
COc1ccc(N=C2SCC(c3ccccc3)=NN2C)cc1	x	x	-3.0%	x	x
COc1ccc(NC(C)=O)cc1C#N	x	x	3.16µM*	-1.8%	x
Cc1ccc2[nH]c(=O)c(CN(Cc3ccccc3Cl)C(=O)N3CCOCC3)cc2c1	-5.1%	16.6	u	36.1%[38.3 µM]	64.6
CN[C@@H]1[C@H](O[C@@H]2O[C@H](CO)[C@@H](N)[C@H](O)[C@@H]2O)O[C@H]2C[C@@H](N)[C@@H](O[C@H]3[C@@H](O)[C@H](O)[C@H](N)C[C@@H]3N)O[C@H]2[C@H]1O	1.0%	-2.1[20.6 µM]	-2.6%[20.9 µM]	1.9%	x
CCOC(=O)c1sc(NC(=O)Nc2ccc(Cl)cc2)nc1C	u	11.2	u	3.2%[38.3 µM]	37.8
Cc1cccc(N2CCN(C3=NC(=O)/C(=C\c4cn[nH]c4-c4ccccc4)S3)CC2)c1	-12.6%	10.1	3.3%	13.4%	39.5
CSc1ccc(-c2nc3ncccn3c2Nc2ccc(C)c(C)c2)cc1	x	-4.5	x	x	x
Cn1cccc1CC(=O)N/N=C\c1c2ccccc2cc2ccccc12	-9.9%	4.7	-2.2%	11.6%[38.3 µM]	-11.1
O=C1OCCC1Sc1nnc(-c2ccccc2)o1 (stereo not given)	-7.3%	-2.5	7.1%	0.5%[38.3 µM]	-14.7
CCN(CC)S(=O)(=O)c1ccc(C(=O)NC(C)(C)C)cc1	x	x	0.6%	2.4%	x
O=C(Nc1ccccc1)N(Cc1ccccc1)C1=NCCS1	-4.3%	9.4	3.3%	-10.8%[38.3 µM]	u
O=C(CSc1nnc(CNC(=O)c2c(F)cccc2Cl)o1)Nc1ccc2c(c1)OCCO2	-7.3%	2.4	17.8µM*	13.3%[38.3 µM]	u
CCOC(=O)c1ccc(N2C(=O)C3C(C2=O)C(C(=O)c2ccc(Cl)cc2)N2CCCC32)cc1 (stereo not given)	2.24µM*	0.3	12.6µM*	35.4%[38.3 µM]	44.4
Cc1ccc(S(=O)(=O)N2CCC(C(=O)Nc3nnc(-c4ccc(F)cc4)s3)CC2)cc1	-11.4%	x	5.4%	u	55.0
CCOc1ccc(NC(=S)Nc2cc(-c3ccccc3)[nH]n2)cc1	-14.8%	4.7	12.6µM*	9.2%[38.3 µM]	41.1
Nc1cccc(S(=O)(=O)O)c1	-10.7%	x	u	14.7%	x
CCOc1ccc(-c2nc(C)c(C(C)=O)n2O)cc1	-20.1%	0.6	u	43.1%[38.3 µM]	-2.9
CCn1c(=O)c2c(nc(SCC(=O)NCC3CCCO3)n2C)n(C)c1=O (stereo not given)	-10.1%	-12.9	4.1%	-13.1%[38.3 µM]	17.5
O=C1C(Nc2ccccc2)=C(NS(=O)(=O)c2ccccc2)C(=O)c2ccccc21	1.0%	x	-10.6%	16.2%	u
CCOC(=O)/C(=N\Nc1cc(C(F)(F)F)ccc1Cl)N(CC)CC	-3.7%	-2.4	0.9%	18.8%[38.3 µM]	u
Cc1nc(-c2cnn(-c3ccccc3)c2)c2cc(C)oc2n1	u	7.3	u	-3.4%[38.3 µM]	u
CC(=O)Nc1ccc(C(=O)CSc2ncn(-c3ccccc3)n2)cc1	12.6µM*	5.0	u	22.4%[38.3 µM]	13.2
COC(=O)c1ccc(N=NNc2ccc(C(=O)OC)cc2)cc1	-18.7%	x	0.9%	-3.2%	22.3
Cn1cccc1C(=O)OCC(=O)c1cc2ccccc2o1	28.2µM*	-6.8	u	-6.1%[38.3 µM]	3.3
CCn1c2ccc(F)cc2c2nnc(NN)nc21	-10.7%	1.9	7.08µM*	13.4%	-29.2
CCOC(=O)c1[nH]c2ccc(Br)cc2c1NC(=O)CCN1CCC(C)CC1	-14.9%	4.3	11.2µM*	42.5%[38.3 µM]	13.6
O=C1N(Cc2cccc(Cl)c2)C[C@@H]2C[C@@H](c3cccn3-c3nccs3)N3CCC[C@@]123	x	x	-0.5%	9.0%	x
N=c1ccn(Cc2ccc(Cl)cc2)cc1	-11.9%	10.1	25.1µM*	14.4%[38.3 µM]	u
N#Cc1c(SCC(N)=O)nc(-c2ccccc2)c2c1CCCC2	-6.7%	u	22.4µM*	-15.0%[38.3 µM]	-26.3
COc1ccc(N(CC(=O)NCCC2=CCCCC2)S(=O)(=O)c2ccccc2)c(OC)c1	x	x	u	21.1%	x
